Whole data set: some 33,000 sequences, median “E-score (-0.5 to 0.5)” near -0.011, cut for the highest 2% near 0.28. The full list was thinned out, with the highest values kept by preference.
The sequences below were run against T1, Gcr1 (UniProt P07261) (assay: PBM E-score (8-mer binding enrichment) (E-score (-0.5 to 0.5)); higher = stronger / more preferred TF binding). Details: protein concentration: 100 nM; construct: GST-full length.
T1 sequence: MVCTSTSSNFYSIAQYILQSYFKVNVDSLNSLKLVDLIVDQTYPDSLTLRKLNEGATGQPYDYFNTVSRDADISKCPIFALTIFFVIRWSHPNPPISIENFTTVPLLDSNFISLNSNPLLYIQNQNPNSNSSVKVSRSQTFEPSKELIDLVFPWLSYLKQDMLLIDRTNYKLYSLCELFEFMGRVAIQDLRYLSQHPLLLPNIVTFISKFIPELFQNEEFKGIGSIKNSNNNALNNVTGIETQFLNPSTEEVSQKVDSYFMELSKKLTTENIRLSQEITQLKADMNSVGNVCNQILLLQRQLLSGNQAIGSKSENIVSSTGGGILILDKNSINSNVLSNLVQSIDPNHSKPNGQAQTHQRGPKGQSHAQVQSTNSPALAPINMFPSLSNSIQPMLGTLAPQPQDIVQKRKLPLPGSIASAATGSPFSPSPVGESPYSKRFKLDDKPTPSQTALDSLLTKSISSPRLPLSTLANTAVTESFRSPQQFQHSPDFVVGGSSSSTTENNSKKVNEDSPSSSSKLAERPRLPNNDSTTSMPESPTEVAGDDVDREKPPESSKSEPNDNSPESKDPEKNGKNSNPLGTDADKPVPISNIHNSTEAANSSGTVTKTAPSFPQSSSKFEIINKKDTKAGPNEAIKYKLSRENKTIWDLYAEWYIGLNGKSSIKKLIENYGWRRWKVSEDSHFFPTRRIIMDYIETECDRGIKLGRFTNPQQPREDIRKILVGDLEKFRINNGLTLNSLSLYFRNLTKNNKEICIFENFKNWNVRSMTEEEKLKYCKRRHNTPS
Experimental: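 Universal 'all 10-mer' protein binding microarrays (Agilent AMADID 015681) probed with GST-tagged S. cerevisiae TFs (full-length or DBD) made by in vitro transcription/translation (PURExpress), about 100-200 nM. Bound TF was detected with fluorescent anti-GST. Each ungapped 8-mer (which stands for itself and its reverse complement) is scored by the PBM enrichment score (E-score), a modified Wilcoxon-Mann-Whitney statistic from -0.5 to +0.5, computed with the Universal PBM Analysis Suite. Scale: above 0.35 generally sequence-specific binding.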

Row | Sequence | PBM E-score
1 | CGCTGCCA | 0.185
2 | ACGGAGGC | -0.00955
3 | CTGGTCGA | -0.3
4 | CGGAACGA | 0.0962
5 | AAATGGAA | 0.239
6 | CATCAACA | 0.015
7 | GGCACCAA | 0.335
8 | ATAGAGGC | 0.174
9 | ATGGATAG | -0.00601
10 | GACTTCCA | 0.319
11 | AATTTGAG | 0.137
12 | CAGCACCA | 0.277
13 | ATGTTCCA | 0.15
14 | ACATTACA | 0.178
15 | AGGGTGCG | 0.0402
16 | CCTGATCC | 0.0357
17 | CCAGGTAA | -0.0543
18 | TCCACAAA | 0.288
19 | GGCTTCCC | 0.433
20 | CAACTCAA | 0.0769
21 | ATTACAGC | -0.134
22 | AGGAAGCA | 0.13
23 | CTGGCACA | -0.0796
24 | ATGGAACC | 0.294
25 | CTGGATGC | 0.425

Row | Sequence | PBM E-score
26 | ACTGAAAC | 0.0485
27 | ATATTTGA | 0.0958
28 | AGGCACCT | 0.16
29 | CTCTCGCA | 0.0115
30 | AGTGAGAC | -0.352
31 | AAGGAGGT | -0.0668
32 | AACCTGTA | 0.211
33 | GAACGACC | -0.165
34 | CAGATACA | 0.0958
35 | AGCTTCAT | 0.0447
36 | GATTCCAA | 0.416
37 | CGGGCGTC | 0.307
38 | ACCGAACG | 0.0306
39 | GAAGACGC | 0.304
40 | CAACATTG | -0.0426
41 | AAGGTTCA | -0.179
42 | CCATTTTA | 0.23
43 | ATTTAGGA | 0.286
44 | AGTGCGCG | -0.037
45 | ATTTGGAC | 0.166
46 | GAGGTGCA | -0.125
47 | AGATGCCT | 0.17
48 | GGTAGATA | 0.00026
49 | TGAGCCCA | 0.0335
50 | CCCGTCTC | -0.0723

Row | Sequence | PBM E-score
51 | AGAAGAAG | 0.437
52 | CGACTCGA | -0.0795
53 | ACCGGACG | 0.32
54 | AAAATTGC | -0.203
55 | AATTCCCA | -0.0967
56 | TGGCGCCA | 0.37
57 | GCGAGCGC | -0.0888
58 | TATCTCGA | -0.115
59 | AATTTTGG | 0.287
60 | CCCCAGAG | -0.0817
61 | AGGGGAAT | 0.341
62 | CAGAAGCG | 0.223
63 | CCACTATC | 0.368
64 | ACTGGACA | 0.0644
65 | CGATCTTA | -0.045
66 | AATTGTCT | -0.147
67 | AGCCCGCA | 0.225
68 | CGGGAAGA | 0.0397
69 | ACTACCAC | 0.101
70 | AAACAAGG | 0.16
71 | AAATGGCT | 0.0656
72 | AAAGTGGA | 0.24
73 | CTGGAATC | 0.407
74 | AAAGCCGC | 0.0398
75 | ACGCGTCC | 0.292

Row | Sequence | PBM E-score
76 | AGTTCCTA | 0.116
77 | TCGTCCCA | -0.0947
78 | CTGTTCCC | -0.0872
79 | CGCCGACG | 0.0121
80 | AAGTTCGA | 0.0312
81 | ACGGCTGC | -0.014
82 | AATTCCTA | 0.0723
83 | ATGCTACG | 0.0159
84 | TCCAAACA | 0.135
85 | CAAGTTCG | -0.0211
86 | ACAGTCCT | -0.141
87 | ATACCTTG | -0.108
88 | AGCCCAGA | 0.0713
89 | AAAGAGAC | 0.0252
90 | AGGCCTAG | -0.214
91 | ACATCTAC | -0.0726
92 | CTACAGGA | 0.204
93 | CTAGTGTA | 0.127
94 | CCGGGGAA | 0.0357
95 | AGTCTCCA | 0.0915
96 | AGATCTGG | 0.00449
97 | CGCTTTCA | -0.00233
98 | GAGCGTCC | 0.384
99 | AAATCAAA | 0.0655
100 | ATTGGAAA | 0.0513

Row | Sequence | PBM E-score
101 | AGGCGTAA | 0.0474
102 | ATACCTGC | 0.115
103 | AGGCGTCC | 0.387
104 | AGGAATGG | 0.0654
105 | ACTTCCTG | 0.319
106 | GGGGCACA | -0.0447
107 | GCAGCAGA | -0.135
108 | ATGAATCC | 0.0178
109 | AGCAAGTA | -0.149
110 | ACCGCGGC | 0.143
111 | AGGAACCC | 0.414
112 | AAGTGGTG | 0.281
113 | AGAGCCAA | -0.13
114 | AGGTGCCC | 0.395
115 | AGACGCTA | 0.293
116 | AAGGCTGA | -0.141
117 | TGACGCCA | -0.0776
118 | CGGACGCA | 0.0459
119 | GACTGGAA | 0.325
120 | CGGGAACG | -0.0928
121 | ATGACCCG | -0.321
122 | CTATGCTA | -0.075
123 | CACAATGA | 0.0838
124 | GCAGGTAA | 0.0517
125 | ACTCGCCG | -0.00848

Row | Sequence | PBM E-score
126 | CAACTGGC | 0.0226
127 | GGATTCAC | 0.159
128 | GATTGGAA | 0.258
129 | ACGCTTCG | -0.0461
130 | AGCCCCGA | -0.108
131 | ACTTAACC | -0.196
132 | GCATCCAA | 0.366
133 | CAGTGGAA | 0.244
134 | AGTTGGAA | 0.187
135 | AATGGCGC | 0.253
136 | CCACAATC | 0.156
137 | ATGCGCTC | 0.0347
138 | CTGATAAG | 0.0222
139 | AGCATCCG | 0.372
140 | AGGGAAAT | -0.173
141 | ACAAGATA | 0.102
142 | CAGCTTGC | -0.267
143 | CTCGCGCC | -0.166
144 | ACAGGAAG | 0.455
145 | CCGTCCCC | 0.00017
146 | CAATCTGG | -0.0284
147 | ATACTGGC | 0.161
148 | CTCCACTC | 0.022
149 | GGATGGCA | -0.167
150 | ATTAAAAC | 0.113

Row | Sequence | PBM E-score
151 | GCTACCAC | 0.323
152 | ACACCCAC | 0.0847
153 | AGGATCCC | 0.379
154 | AGTCCAGA | -0.0665
155 | TATAAGGA | 0.124
156 | ACTGCCTA | 0.0876
157 | ACGGCGTC | 0.243
158 | AACTCGGA | 0.0328
159 | TCGGGGCA | 0.161
160 | GCTGGTCA | -0.151
161 | ATCGGATA | 0.0757
162 | CGGACGCC | 0.416
163 | CTATGCGA | -0.14
164 | AGGGATCC | 0.286
165 | CAGGCAGG | -0.143
166 | CAGCAGCA | 0.00017
167 | ACGAAGCC | 0.428
168 | CAAAGACC | 0.00996
169 | CCCTGTAC | -0.0614
170 | GAGCAATA | 0.0781
171 | AACCAAGG | -0.00121
172 | ATGCCGGA | 0.215
